Measurements as given in the supplement of paper PMC6897291.
Structures can show the parent of a compound that is named as a salt.

Tests used:
RIVA [1] = assay: growth inhibition by drug alone (1 - RLU/untreated control) (fraction); higher = stronger inhibition; settings: 177Lu-lilotomab satetraxetan 0 ug/ml
In short: (§1)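 A radiolabelled anti-CD37 antibody conjugate (~600 MBq/mg) was applied for 18 h at 0.5 µg/ml to RIVA and 1 µg/ml to U-2932 cells, with untreated cells run alongside. All cells were washed and seeded at 3,000 cells/well onto library-printed plates at 10/100 nM (RIVA) or 10/1,000 nM (U-2932). Growth inhibition was based on RealTime-Glo luminescence compared with untreated no-drug wells. Daily reads began on day 3 after 1 h at 37°C, with each value being 1 − RLU/mean of the 48 such wells on that plate.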

U-2932 [2] = assay: growth inhibition by drug plus 177Lu-lilotomab satetraxetan (1 - RLU/untreated control) (fraction); higher = stronger inhibition; settings: 177Lu-lilotomab satetraxetan 1 ug/ml
In short: as §1

RIVA [3] = assay: as above; settings: 177Lu-lilotomab satetraxetan 0.5 ug/ml
In short: as §1

U-2932 [4] = assay: growth inhibition by drug alone (1 - RLU/untreated control) (fraction); higher = stronger inhibition; settings: 177Lu-lilotomab satetraxetan 0 ug/ml
In short: as §1

SMILES	growth inhibition by drug alone (RIVA [1]; 10 nM, time (day): 3)	growth inhibition by drug alone (RIVA [1]; 10 nM, time (day): 4)	growth inhibition by drug alone (RIVA [1]; 10 nM, time (day): 5)	growth inhibition by drug alone (RIVA [1]; 10 nM, time (day): 6)	growth inhibition by drug alone (RIVA [1]; 100 nM, time (day): 3)	growth inhibition by drug alone (RIVA [1]; 100 nM, time (day): 4)	growth inhibition by drug alone (RIVA [1]; 100 nM, time (day): 5)	growth inhibition by drug alone (RIVA [1]; 100 nM, time (day): 6)	growth inhibition by drug plus 177Lu-lilotomab satetraxetan (U-2932 [2]; 10 nM, time (day): 3)	growth inhibition by drug plus 177Lu-lilotomab satetraxetan (U-2932 [2]; 10 nM, time (day): 4)	growth inhibition by drug plus 177Lu-lilotomab satetraxetan (U-2932 [2]; 10 nM, time (day): 5)	growth inhibition by drug plus 177Lu-lilotomab satetraxetan (U-2932 [2]; 10 nM, time (day): 6)	growth inhibition by drug plus 177Lu-lilotomab satetraxetan (U-2932 [2]; 1000 nM, time (day): 3)	growth inhibition by drug plus 177Lu-lilotomab satetraxetan (U-2932 [2]; 1000 nM, time (day): 4)	growth inhibition by drug plus 177Lu-lilotomab satetraxetan (U-2932 [2]; 1000 nM, time (day): 5)	growth inhibition by drug plus 177Lu-lilotomab satetraxetan (U-2932 [2]; 1000 nM, time (day): 6)	growth inhibition by drug plus 177Lu-lilotomab satetraxetan (RIVA [3]; 10 nM, time (day): 3)	growth inhibition by drug plus 177Lu-lilotomab satetraxetan (RIVA [3]; 10 nM, time (day): 4)	growth inhibition by drug plus 177Lu-lilotomab satetraxetan (RIVA [3]; 10 nM, time (day): 5)	growth inhibition by drug plus 177Lu-lilotomab satetraxetan (RIVA [3]; 10 nM, time (day): 6)	growth inhibition by drug plus 177Lu-lilotomab satetraxetan (RIVA [3]; 100 nM, time (day): 3)	growth inhibition by drug plus 177Lu-lilotomab satetraxetan (RIVA [3]; 100 nM, time (day): 4)	growth inhibition by drug plus 177Lu-lilotomab satetraxetan (RIVA [3]; 100 nM, time (day): 5)	growth inhibition by drug plus 177Lu-lilotomab satetraxetan (RIVA [3]; 100 nM, time (day): 6)	growth inhibition by drug alone (U-2932 [4]; 10 nM, time (day): 3)	growth inhibition by drug alone (U-2932 [4]; 10 nM, time (day): 4)	growth inhibition by drug alone (U-2932 [4]; 10 nM, time (day): 5)	growth inhibition by drug alone (U-2932 [4]; 10 nM, time (day): 6)	growth inhibition by drug alone (U-2932 [4]; 1000 nM, time (day): 3)	growth inhibition by drug alone (U-2932 [4]; 1000 nM, time (day): 4)	growth inhibition by drug alone (U-2932 [4]; 1000 nM, time (day): 5)	growth inhibition by drug alone (U-2932 [4]; 1000 nM, time (day): 6)
O=C(Nc1ccc(OC(F)(F)F)cc1)c1sccc1NCc1ccnc2ccccc12	-0.0142	-0.0478	-0.122	-0.26	-0.426	-0.341	-0.386	-0.562	-0.0212	0.051	0.0902	0.117	-0.0347	0.0399	0.0489	0.0855	–	–	–	–	–	–	–	–	–	–	–	–	–	–	–	–
O=C1c2c(O)ccc(O)c2C(=O)c2c(NCCNCCO)ccc(NCCNCCO)c21 [Mitoxantrone Hydrochloride]	0.293	0.565	0.667	0.759	0.568	0.82	0.873	0.904	0.559	0.694	0.81	0.881	0.971	0.982	0.987	0.99	0.83	0.913	0.95	0.968	0.736	0.92	0.947	0.962	–	–	–	–	–	–	–	–
Cc1[nH]c(/C=C2\C(=O)Nc3ccc(S(=O)(=O)N(C)c4cccc(Cl)c4)cc32)c(C)c1C(=O)N1CCN(C)CC1	-0.187	-0.174	-0.209	-0.352	-0.317	-0.305	-0.286	-0.342	-0.0184	0.0537	0.0856	0.0845	-0.011	0.0937	0.135	0.249	–	–	–	–	–	–	–	–	-0.0104	0.00253	-0.0727	-0.198	-0.0486	-0.0391	-0.0232	0.0376
COc1cc(Nc2ncc(F)c(Nc3ccc4c(n3)N(COP(=O)(O)O)C(=O)C(C)(C)O4)n2)cc(OC)c1OC	-0.112	-0.134	-0.185	-0.286	-0.0605	-0.0606	-0.107	-0.168	0.0179	0.0218	0.0539	0.209	-0.0117	0.00967	0.0277	0.162	–	–	–	–	–	–	–	–	–	–	–	–	–	–	–	–
Cn1cnc2c(F)c(Nc3ccc(Br)cc3Cl)c(C(=O)NOCCO)cc21 [AZD6244 (Selumetinib)]	0.0177	-0.0269	-0.137	-0.558	-0.313	-0.239	-0.319	-0.531	-0.00544	0.0596	0.0509	0.056	0.15	0.192	0.203	0.285	0.452	0.491	0.497	0.504	0.277	0.359	0.316	0.307	–	–	–	–	–	–	–	–
C[C@@H](Oc1cc(-c2cnn(C3CCNCC3)c2)cnc1N)c1c(Cl)ccc(F)c1Cl	0.00835	0.0307	-0.0637	-0.409	-0.398	-0.211	-0.28	-0.62	0.0291	0.0614	0.116	0.192	0.115	0.223	0.397	0.566	0.466	0.573	0.592	0.61	0.405	0.523	0.532	0.543	–	–	–	–	–	–	–	–
CC/C(=C(\c1ccccc1)c1ccc(OCCN(C)C)cc1)c1ccccc1 [Tamoxifen Citrate (Nolvadex)]	0.0612	0.0931	0.0782	-0.0872	0.551	0.381	0.352	0.322	0.0801	0.126	0.2	0.206	0.075	0.103	0.172	0.27	0.602	0.651	0.667	0.656	0.78	0.78	0.788	0.802	–	–	–	–	–	–	–	–
CC[C@@]1(O)C(=O)OCc2c1cc1n(c2=O)Cc2cc3c(CN(C)C)c(O)ccc3nc2-1 [Topotecan HCl]	0.45	0.629	0.715	0.801	0.689	0.808	0.85	0.882	0.403	0.516	0.604	0.67	0.97	0.978	0.983	0.985	0.802	0.878	0.913	0.944	0.814	0.883	0.91	0.931	–	–	–	–	–	–	–	–
COc1cc2ncnc(Nc3ccc(F)c(Cl)c3)c2cc1NC(=O)/C=C/CN1CCCCC1	-0.299	-0.339	-0.376	-0.409	-0.261	-0.3	-0.331	-0.346	-0.0733	-0.0275	0.0218	0.0574	-0.26	-0.16	-0.0838	0.0995	0.446	0.525	0.55	0.538	0.262	0.366	0.387	0.392	–	–	–	–	–	–	–	–
Cc1cccc(-c2[nH]c(C(C)(C)C)nc2-c2ccc3nccnc3c2)n1	-0.0404	-0.00935	-0.0953	-0.422	-0.418	-0.28	-0.32	-0.559	0.0382	0.108	0.172	0.201	0.0486	0.0781	0.126	0.19	0.595	0.633	0.644	0.65	0.316	0.428	0.434	0.447	–	–	–	–	–	–	–	–
